The panel holds about 79,000 compounds, 15% with a hit somewhere; the sample as a whole holds those more often. Unmarked numbers belong to inactive results. Calls of active or inactive are those of the source. Cut-off read from the data, not from the text of the source: active = growth inhibition above about 70%; inactive = the rest.
Experiments:
[1] = NCI Yeast Anticancer Drug Screen. Data for the mec2-1 strain (AID 157); settings: S. cerevisiae mec2-1 strain, active compounds read high
Method in brief: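 mec2-1 yeast strain, carrying an alteration in DNA damage repair or cell cycle control, was exposed to compounds; growth inhibition was measured relative to vehicle-treated controls.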

[2] = NCI Yeast Anticancer Drug Screen. Data for the rad14 strain (AID 159);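 note: 0% = growth of vehicle-treated control cultures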; settings: S. cerevisiae rad14 strain growth inhibition, active compounds read high
Method in brief: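 Vehicle-treated cultures served as the baseline for growth inhibition of a DNA repair-mutant yeast strain exposed to each compound.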

[3] = NCI Yeast Anticancer Drug Screen. Data for the sgs1 mgt1 strain (AID 161);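 note: 0% = growth of cultures given vehicle only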; settings: S. cerevisiae sgs1 mgt1 strain, active compounds read high
Method in brief: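 Yeast cells carrying a defined DNA-repair defect were exposed to test compounds. Growth inhibition was measured relative to vehicle-treated controls.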

[4] = NCI Yeast Anticancer Drug Screen. Data for the CLN2oe strain (AID 163);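 note: 0% = growth of vehicle-only control cultures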; settings: S. cerevisiae CLN2oe strain, active compounds read high
Method in brief: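 Yeast cells carrying a defined cell-cycle control alteration were exposed to test compounds. Growth inhibition was scored against vehicle-treated control cultures.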

[5] = NCI Yeast Anticancer Drug Screen. Data for the cln2 rad14 strain (AID 165);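 note: 0% = growth equal to vehicle treated cultures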; settings: S. cerevisiae cln2 rad14 strain, active compounds read high
Method in brief: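 Yeast carrying cln2 and rad14 alterations (cell cycle control and DNA damage repair) were exposed to compounds. Growth inhibition was measured against vehicle-treated controls.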

[6] = NCI Yeast Anticancer Drug Screen. Data for the bub3 strain (AID 167); settings: S. cerevisiae bub3 mutant strain, active compounds read high
Method in brief: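 Inhibition values come from growth of compound-treated mutant yeast normalised to vehicle-treated controls.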

[7] = NCI Yeast Anticancer Drug Screen. Data for the wt2 strain (AID 169);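 note: 0% = growth of vehicle-treated yeast cultures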; settings: S. cerevisiae wt2 strain growth inhibition, active compounds read high
Method in brief: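 Yeast cells were exposed to test compounds, and growth inhibition was measured relative to vehicle-treated controls.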

[8] = NCI Yeast Anticancer Drug Screen. Data for the mlh1 strain (AID 171);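 note: 0% = growth of vehicle-treated control cultures of the same strain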; settings: S. cerevisiae mlh1 strain growth inhibition, active compounds read high
Method in brief: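 Yeast carrying a defined genetic alteration in DNA damage repair or cell cycle control were exposed to test compounds. Growth inhibition was measured relative to vehicle-treated controls.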

[9] = NCI Yeast Anticancer Drug Screen. Data for the sgs1 strain (AID 173);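 note: 0% = growth of vehicle-only control cultures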; settings: S. cerevisiae sgs1 mutant, active compounds read high
Method in brief: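 Yeast mutant strains carrying defined defects in DNA damage repair or cell cycle control were exposed to test compounds. Growth inhibition was scored against vehicle-treated controls.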

[10] = NCI Yeast Anticancer Drug Screen. Data for the mlh1 rad18 strain (AID 175); settings: S. cerevisiae mlh1 rad18 strain growth inhibition, active compounds read high
Method in brief: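 Growth inhibition of the yeast strain was measured after compound exposure and expressed relative to vehicle-treated controls. The strain carries defined defects in DNA damage repair.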

[11] = NCI Yeast Anticancer Drug Screen. Data for the rad18 strain (AID 177); settings: S. cerevisiae rad18 mutant growth inhibition, active compounds read high
Method in brief: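 Yeast carrying a defined DNA damage repair alteration were exposed to compounds. Growth inhibition was expressed relative to vehicle-treated controls.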

[12] = NCI Yeast Anticancer Drug Screen. Data for the rad52 strain (AID 147);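 note: 0% = growth of vehicle-treated control cultures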; settings: S. cerevisiae rad52 mutant growth inhibition, active compounds read high
Method in brief: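 Yeast strain carrying a DNA damage repair alteration was exposed to test compounds. Growth inhibition was measured relative to vehicle-treated controls.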

[13] = NCI Yeast Anticancer Drug Screen. Data for the wt1 strain (AID 149);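 note: 0% = growth of vehicle-treated wt1 cultures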; settings: S. cerevisiae wt1 strain (SPY 50644) growth inhibition, active compounds read high
Method in brief: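 Vehicle-normalised growth inhibition; strain wt1; compound exposure.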

[14] = NCI Yeast Anticancer Drug Screen. Data for the rad50EPP+ strain (AID 151);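 note: 0% = growth of vehicle-treated control cultures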; settings: S. cerevisiae rad50 mutant strain, active compounds read high
Method in brief: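 Yeast strain carrying rad50 alteration (rad50EPP+) exposed to compounds; growth inhibition measured relative to vehicle-treated controls.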

[15] = NCI Yeast Anticancer Drug Screen. Data for the mgt1 strain (AID 153); settings: S. cerevisiae mgt1 mutant growth inhibition, active compounds read high
Method in brief: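 Yeast mgt1 strain (DNA repair/cell-cycle alteration panel) exposed to compounds; growth inhibition measured relative to vehicle-treated controls.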

[16] = NCI Yeast Anticancer Drug Screen. Data for the rad50 strain (AID 155);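 note: 0% = growth of vehicle-only cultures of the same strain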; settings: S. cerevisiae rad50 strain growth inhibition, active compounds read high
Method in brief: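 A DNA repair-deficient yeast mutant serves as the test organism; compound-induced growth inhibition is calculated against vehicle-treated cells.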

[17] = at 5.0 µM (retest, dose inferred, filed as 0.5)
[18] = at 50.0 µM (retest, dose inferred, filed as 5.0)

In the case of Cn1ccnc1Oc1ccc(Cl)cc1, the growth inhibition [1, 17] is reported as -46%, the growth inhibition ([1]; at 11.0 µM) is reported as 4% and the growth inhibition ([1]; at 33.0 µM) is reported as 17%. For the same compound, the growth inhibition [1, 18] was 26%, the growth inhibition ([1]; at 50.0 µM) was 58.3% and the growth inhibition ([1]; at 100.0 µM) was 97% (active). It also gave a growth inhibition ([2]; at 1.2 µM) of -5%, a growth inhibition ([2]; at 3.7 µM) of 4% and a growth inhibition ([2]; at 11.0 µM) of 26%. The growth inhibition ([2]; at 33.0 µM) was 46%, the growth inhibition ([2]; at 100.0 µM) was 98% (active) and the growth inhibition [3, 17] was -61%. It also gave a growth inhibition [3, 18] of 37%, a growth inhibition ([3]; at 50.0 µM) of 32.1% and a growth inhibition ([4]; at 1.2 µM) of -8%. The growth inhibition ([4]; at 3.7 µM) was -3%, the growth inhibition ([4]; at 11.0 µM) was -2% and the growth inhibition ([4]; at 33.0 µM) was 16%. For the same compound, the growth inhibition ([4]; at 100.0 µM) was 93% (active), the growth inhibition [5, 17] was -52% and the growth inhibition [5, 18] was -6%. It also gave a growth inhibition ([5]; at 50.0 µM) of -55.4%, a growth inhibition ([6]; at 1.2 µM) of -6% and a growth inhibition ([6]; at 3.7 µM) of -3%. It also gave a growth inhibition [6, 17] of -65%, a growth inhibition ([6]; at 11.0 µM) of 0% and a growth inhibition ([6]; at 33.0 µM) of 25%. For the same compound, the growth inhibition [6, 18] was 55%, the growth inhibition ([6]; at 50.0 µM) was 38.1% and the growth inhibition ([6]; at 100.0 µM) was 97% (active). The growth inhibition ([7]; at 1.2 µM) was -7%, the growth inhibition ([7]; at 3.7 µM) was 7% and the growth inhibition ([7]; at 11.0 µM) was 30%. The growth inhibition ([7]; at 33.0 µM) was 78% (active), the growth inhibition ([7]; at 100.0 µM) was 99% (active) and the growth inhibition ([8]; at 1.2 µM) was -11%. It also gave a growth inhibition ([8]; at 3.7 µM) of -4%, a growth inhibition ([8]; at 11.0 µM) of 0% and a growth inhibition ([8]; at 33.0 µM) of 45%. The growth inhibition ([8]; at 100.0 µM) was 98% (active), the growth inhibition ([9]; at 1.2 µM) was -15% and the growth inhibition ([9]; at 3.7 µM) was -5%. For the same compound, the growth inhibition ([9]; at 11.0 µM) was 15%, the growth inhibition ([9]; at 33.0 µM) was 83% (active) and the growth inhibition ([9]; at 100.0 µM) was 98% (active). The growth inhibition [10, 17] was -131%, the growth inhibition [10, 18] was 74% (active) and the growth inhibition ([10]; at 50.0 µM) was 89.2% (active). The growth inhibition ([11]; at 1.2 µM) was -7%, the growth inhibition ([11]; at 3.7 µM) was -1% and the growth inhibition ([11]; at 11.0 µM) was 6%. The growth inhibition ([11]; at 33.0 µM) was 55% and the growth inhibition ([11]; at 100.0 µM) was 97% (active).
In the case of Cn1c(=O)c(-c2ccccc2)c(N=[N+]=[N-])c2ccccc21, the growth inhibition ([12]; at 1.2 µM) is reported as -11%, the growth inhibition ([12]; at 3.7 µM) is reported as -6% and the growth inhibition ([12]; at 11.0 µM) is reported as 3%. The growth inhibition ([12]; at 33.0 µM) was 92% (active), the growth inhibition ([12]; at 100.0 µM) was 89% (active) and the growth inhibition ([13]; at 1.2 µM) was -38%. For the same compound, the growth inhibition ([13]; at 3.7 µM) was -26%, the growth inhibition ([13]; at 11.0 µM) was -25% and the growth inhibition ([13]; at 33.0 µM) was 91% (active). The growth inhibition ([13]; at 100.0 µM) was 90% (active), the growth inhibition ([14]; at 1.2 µM) was -15% and the growth inhibition ([14]; at 3.7 µM) was 6%. For the same compound, the growth inhibition ([14]; at 11.0 µM) was 10%, the growth inhibition ([14]; at 33.0 µM) was 4% and the growth inhibition ([14]; at 100.0 µM) was -18%. The growth inhibition ([15]; at 1.2 µM) was 1%, the growth inhibition ([15]; at 3.7 µM) was 0% and the growth inhibition ([15]; at 11.0 µM) was 32%. The growth inhibition ([15]; at 33.0 µM) was 94% (active), the growth inhibition ([15]; at 100.0 µM) was 89% (active) and the growth inhibition ([16]; at 1.2 µM) was 14%. For the same compound, the growth inhibition ([16]; at 3.7 µM) was 7%, the growth inhibition [16, 17] was -22% and the growth inhibition ([16]; at 11.0 µM) was 20%. For the same compound, the growth inhibition ([16]; at 33.0 µM) was 92% (active), the growth inhibition [16, 18] was 94% (active) and the growth inhibition ([16]; at 50.0 µM) was 82.7% (active). For the same compound, the growth inhibition ([16]; at 100.0 µM) was 92% (active), the growth inhibition ([1]; at 1.2 µM) was -1% and the growth inhibition ([1]; at 3.7 µM) was -9%. For the same compound, the growth inhibition [1, 17] was -10%, the growth inhibition ([1]; at 11.0 µM) was 4% and the growth inhibition ([1]; at 33.0 µM) was 87% (active). For the same compound, the growth inhibition [1, 18] was 92% (active), the growth inhibition ([1]; at 50.0 µM) was 83.8% (active) and the growth inhibition ([1]; at 100.0 µM) was 93% (active). The growth inhibition ([2]; at 1.2 µM) was 12%, the growth inhibition ([2]; at 3.7 µM) was 4% and the growth inhibition ([2]; at 11.0 µM) was 5%. The growth inhibition ([2]; at 33.0 µM) was 93% (active), the growth inhibition ([2]; at 100.0 µM) was 89% (active) and the growth inhibition [3, 17] was 61%. For the same compound, the growth inhibition [3, 18] was 93% (active), the growth inhibition ([3]; at 50.0 µM) was 87.4% (active) and the growth inhibition ([4]; at 1.2 µM) was 5%. For the same compound, the growth inhibition ([4]; at 3.7 µM) was -17%, the growth inhibition ([4]; at 11.0 µM) was 13% and the growth inhibition ([4]; at 33.0 µM) was 94% (active). The growth inhibition ([4]; at 100.0 µM) was 90% (active), the growth inhibition [5, 17] was 23% and the growth inhibition [5, 18] was 89% (active). The growth inhibition ([5]; at 50.0 µM) was 86% (active), the growth inhibition ([6]; at 1.2 µM) was 26% and the growth inhibition ([6]; at 3.7 µM) was 26%. For the same compound, the growth inhibition [6, 17] was -7%, the growth inhibition ([6]; at 11.0 µM) was 35% and the growth inhibition ([6]; at 33.0 µM) was 94% (active). For the same compound, the growth inhibition [6, 18] was 95% (active), the growth inhibition ([6]; at 50.0 µM) was 86.5% (active) and the growth inhibition ([6]; at 100.0 µM) was 94% (active). It also gave a growth inhibition ([7]; at 1.2 µM) of -35%, a growth inhibition ([7]; at 3.7 µM) of -29% and a growth inhibition ([7]; at 11.0 µM) of -9%. The growth inhibition ([7]; at 33.0 µM) was 87% (active), the growth inhibition ([7]; at 100.0 µM) was 91% (active) and the growth inhibition ([8]; at 1.2 µM) was 1%. For the same compound, the growth inhibition ([8]; at 3.7 µM) was 3%, the growth inhibition ([8]; at 11.0 µM) was 43% and the growth inhibition ([8]; at 33.0 µM) was 92% (active). For the same compound, the growth inhibition ([8]; at 100.0 µM) was 88% (active), the growth inhibition ([9]; at 1.2 µM) was -11% and the growth inhibition ([9]; at 3.7 µM) was -13%. The growth inhibition ([9]; at 11.0 µM) was 13%, the growth inhibition ([9]; at 33.0 µM) was 91% (active) and the growth inhibition ([9]; at 100.0 µM) was 92% (active). The growth inhibition [10, 17] was -4%, the growth inhibition [10, 18] was 94% (active) and the growth inhibition ([10]; at 50.0 µM) was 83% (active). For the same compound, the growth inhibition ([11]; at 1.2 µM) was 7%, the growth inhibition ([11]; at 3.7 µM) was -5% and the growth inhibition ([11]; at 11.0 µM) was 11%. The growth inhibition ([11]; at 33.0 µM) was 93% (active) and the growth inhibition ([11]; at 100.0 µM) was 85% (active).
